# Experimental data from ChEMBL document CHEMBL3988442, “University of Dundee, Small-Polar-MMV Screening Library” (2021).
# Screen size: about 66,000 compounds; about 960 (1.5%) showed an effect of 50% or more. Shown is part of a subset that was picked to be rich in strong results.
# Test system: Trypanosoma brucei
# Assay: Trypanosoma brucei 72 hour study
# Format: functional, organism-based
# Parameters: scale not given: in the data most compounds retested in dose-response had high values
structure (smiles),measurement,setting,value
Cl.NC(=O)C(c1ccc(F)cc1)N1CCN(CCO)CC1 (configuration not stated),Percent Effect,"30 µM, 30.03 µM",-19.82%
FC(F)(F)c1ccc(-c2cc(NC3CCNCC3)nc3[nH]ccc23)nc1,Percent Effect,"30.3 µM, […]",-0.8147%
Nc1ccnc(-c2cc(NC3CCNCC3)nc3[nH]ccc23)c1,Percent Effect,"30.3 µM, […]",98.23%
COc1nccnc1-c1cc(NC2CCNCC2)nc2[nH]ccc12,Percent Effect,"30 µM, 30.03 µM",-21.13%
CN(C)CCN1CCC2(CCN(C(=O)c3ccc(F)cc3)CC2)C1=O.O=C(O)C(F)(F)F,Percent Effect,"30.3 µM, […]",-18.87%
CS(=O)(=O)NCc1cnc2n1CCN(Cc1ccoc1)CC2.O=C(O)C(F)(F)F,Percent Effect,"30 µM, 30.03 µM",-17.96%
Cn1cccc1CNCC1CCCn2cc(C(C)(C)C)nc21 (configuration not stated),Percent Effect,"30.3 µM, […]",99.88%
Cc1ccc(CNCC2CCCn3ccnc32)s1 (configuration not stated),Percent Effect,"30.3 µM, […]",6.823%
Cn1cccc1CNCc1nnc2n1CCCC2C(F)(F)F (configuration not stated),Percent Effect,"30.3 µM, […]",-4.039%
CC(C)(C)c1cn2c(n1)C(CNCc1cnn3ccccc13)CCC2 (configuration not stated),Percent Effect,"30.3 µM, […]",100%
Cc1nc(C)c(CNCC2CCCn3ccnc32)s1 (configuration not stated),Percent Effect,"30.3 µM, […]",-1.913%
CC(C)(C)c1ncc(CNCC2CCCn3ccnc32)s1 (configuration not stated),Percent Effect,"30.3 µM, […]",9.708%
Cc1cn2c(n1)C(CNCc1cccc3c1OCO3)CCC2 (configuration not stated),Percent Effect,"30.3 µM, […]",8.746%
Cc1cn2c(n1)C(CNCc1cnn3ccccc13)CCC2 (configuration not stated),Percent Effect,"30.3 µM, […]",-7.399%
CC(C)(C)c1cn2c(n1)C(CNCc1ccccn1)CCC2 (configuration not stated),Percent Effect,"30.3 µM, […]",52.9%
O=C(O)C(F)(F)F.O=C(c1cccc(Cl)c1)N1CC[C@H]2[C@H]1CCN2CC1CCOCC1,Percent Effect,"30 µM, 30.03 µM",13.39%
Cc1noc(C)c1CN1CCC2(CCN(Cc3cccc(F)c3)CC2)C1.O=C(O)C(F)(F)F.O=C(O)C(F)(F)F,Percent Effect,"30.3 µM, […]",-58.32%
Cc1ccc(CN(CCCn2ccnc2)Cc2cnn(C)c2)s1.O=C(O)CC(O)(CC(=O)O)C(=O)O,Percent Effect,"30.3 µM, […]",-61.1%
CNc1ncc2c(n1)CN(C1CC(C)(C)NC(C)(C)C1)C2=O,Percent Effect,"30.3 µM, […]",8.017%
CCCc1nc(NCCCn2cccn2)c2c(n1)c(C)nn2CC,Percent Effect,"30.3 µM, […]",10.65%
CCc1nc(NCCCn2cccn2)c2c(n1)c(C)nn2CC,Percent Effect,"30.3 µM, […]",-16.86%
CCCc1nc(NCCc2ccccc2)c2c(n1)c(C)nn2CC,Percent Effect,"30.3 µM, […]",99.68%
CCn1nc(C)c2nc(C)nc(NCCCn3cccn3)c21,Percent Effect,"30.3 µM, […]",-1.841%
CCCn1c(NCCc2ccccc2)nc2c(C)nn(C)c2c1=O,Percent Effect,"30.3 µM, […]",99.9%
CCCc1nc(NCCCO)c2c(n1)c(C)nn2CC,Percent Effect,"30 µM, 30.03 µM",38.76%
CCn1nc(C)c2nc(C(C)C)nc(NCCc3ccc(O)cc3)c21,Percent Effect,"30.3 µM, […]",39.22%
CCn1c(NCc2ccccc2)nc2c(C)nn(C)c2c1=O,Percent Effect,"30.3 µM, […]",-7.911%
CCn1nc(C)c2nc(C)nc(NCCc3ccc(C)cc3)c21,Percent Effect,"30.3 µM, […]",100.2%
CCn1nc(C)c2nc(C)nc(NC3CCCC3)c21,Percent Effect,"30 µM, 30.03 µM",-3.661%
Cc1nn(C)c2c(=O)n(C(C)C)c(NCCc3ccccc3)nc12,Percent Effect,"30.3 µM, […]",4.366%
CCn1nc(C)c2nc(C)nc(NCCc3ccccc3)c21,Percent Effect,"30.3 µM, […]",92.15%
COc1cccc(CN2C[C@@H]3CC[C@@](O)(c4ccccn4)[C@@H]3C2)c1OC.O=C(O)CC(O)(CC(=O)O)C(=O)O,Percent Effect,"30.3 µM, […]",-12.48%
CC(=O)N1[C@H](CN(C)C)C[C@@H]2CN(C(=O)Cc3cccs3)CC[C@@H]21.O=C(O)C(F)(F)F,Percent Effect,"30.3 µM, […]",-71.88%
Cn1cccc1C(=O)N[C@H]1CN(Cc2ccoc2)[C@@H]2CCCO[C@H]12.O=C(O)C(F)(F)F,Percent Effect,"30.3 µM, […]",-1.992%
Cc1cccc(CN2CCc3ncnc(NC4CCC4)c3CC2)n1.O=C(O)C(F)(F)F.O=C(O)C(F)(F)F,Percent Effect,"30 µM, 30.03 µM",-15.74%
Cc1cc(C(=O)N2CC[C@H]3C[C@H](c4ccncn4)O[C@@H]3C2)no1,Percent Effect,"30 µM, 30.03 µM",-17.17%
CN(Cc1cccnc1)Cc1cncc2c1CCN(Cc1ccoc1)C2.Cl.Cl.Cl,Percent Effect,"30.3 µM, […]",-64.05%
O=C(O)C(F)(F)F.c1cc(CN2C[C@H](OCC3CCOCC3)[C@H]3COC[C@H]32)co1,Percent Effect,"30.3 µM, […]",-13.64%
Cc1ccc(S(=O)(=O)N2CC[C@H]3CO[C@H](CN(C)C)[C@H]3C2)cc1.O=C(O)C(F)(F)F,Percent Effect,"30 µM, 30.03 µM",-6.145%
Cc1ccc(CN2CCC3(CC2)NC(=O)CC3c2ccncc2)cc1C.O=C(O)C(F)(F)F.O=C(O)C(F)(F)F (configuration not stated),Percent Effect,"30 µM, 30.03 µM",-19.59%
Fc1ccc(-c2nc(CN3CCOC(Cn4cccn4)C3)co2)cc1 (configuration not stated),Percent Effect,"30.3 µM, […]",15.69%
COc1cc(OC)cc(-c2cc(CN)nc3ccnn23)c1.Cl,Percent Effect,"30.3 µM, […]",0.9349%
Cc1ccc(CN2Cc3ccnn3CC(C(=O)NCC3CC3)C2)o1.O=C(O)C(F)(F)F.O=C(O)C(F)(F)F (configuration not stated),Percent Effect,"30.3 µM, […]",-12.67%
Cc1cccc(-c2noc(CN3CCOC(Cn4cccn4)C3)n2)c1 (configuration not stated),Percent Effect,"30.3 µM, […]",7.086%
CCCc1nc(NCCOC)c2c(n1)c(C)nn2CC,Percent Effect,"30.3 µM, […]",-10.53%
CCCc1nc(NCCCOC)c2c(n1)c(C)nn2CC,Percent Effect,"30.3 µM, […]",88.3%
CCCc1nc(NCCCOCC)c2c(n1)c(C)nn2CC,Percent Effect,"30.3 µM, […]",-18.63%
CCOc1ncccc1CNC(=O)NCC(O)c1ccccc1OC (configuration not stated),Percent Effect,10 µM,-66.27%
COc1c(C)cc(CNCc2ccnc(N3CCOCC3)c2)cc1C.Cl,Percent Effect,"30.3 µM, […]",15.01%
same,Percent Effect,"10 mM, 10 mM as filed; unlikely as a test dose",-23.82%
COc1ccc(CNC(C)c2ccc(Cl)c(Cl)c2)c(OC)c1OC (configuration not stated),Percent Effect,"30 µM, 30.03 µM",20.68%
Cc1cc2nc(-c3ccccc3)cc(NCC3CCCOC3)n2n1 (configuration not stated),Percent Effect,"30.3 µM, […]",87.98%
Cc1cc2nc(-c3ccccc3)cc(NCC3CCS(=O)(=O)C3)n2n1 (configuration not stated),Percent Effect,"30.3 µM, […]",6.285%
c1ccc(-c2cc(NCCCC3CCOC3)n3nccc3n2)cc1 (configuration not stated),Percent Effect,"30.3 µM, […]",35.81%
COc1cccc(C(NCc2ccc(SC)cc2)c2nccn2C)c1 (configuration not stated),Percent Effect,10 µM,-34.89%
CCOCC1CN(Cc2cccs2)Cc2nn(C)cc21.O=C(O)C(F)(F)F (configuration not stated),Percent Effect,"30 µM, 30.03 µM",-3.631%
CCN(CC1CN(Cc2nc(C3CC3)no2)CCO1)c1cccnn1 (configuration not stated),Percent Effect,"30 µM, 30.03 µM",37.04%
Cc1ccc(C(=O)N2CCCC(Nc3ccc(F)cc3)C2)cc1 (configuration not stated),Percent Effect,"30 µM, 30.03 µM",-28.83%
COC(=O)c1ccc(C(=O)N2CCCC(Nc3ccc(F)cc3)C2)cc1 (configuration not stated),Percent Effect,"30 µM, 30.03 µM",-14.97%
CSc1ccc(C(=O)N2CCCC(Nc3ccc(F)cc3)C2)cc1 (configuration not stated),Percent Effect,"30 µM, 30.03 µM",63.86%
CN(C)C(=O)COC[C@]12COC[C@H]1CN(CCc1ccccc1)C2.O=C(O)C(F)(F)F,Percent Effect,"30.3 µM, […]",-48.5%
CCc1nc(CNCC2CCCN2c2cccnn2)cs1 (configuration not stated),Percent Effect,"30.3 µM, […]",4.558%
CN(Cc1coc(-c2ccccc2)n1)CC1CCCN1c1cccnn1 (configuration not stated),Percent Effect,"30 µM, 30.03 µM",-1.174%
CC(C)c1nc(CNCC2CCCN2c2cccnn2)cs1 (configuration not stated),Percent Effect,"30.3 µM, […]",100.4%
Cc1nc(CNCC2CCCN2c2cccnn2)cs1 (configuration not stated),Percent Effect,"30 µM, 30.03 µM",-9.671%
c1ccc(-c2nc(CNCC3CCCN3c3cccnn3)co2)cc1 (configuration not stated),Percent Effect,"30.3 µM, […]",97.98%
c1ccc(-c2nnc(CNCC3CCCN3c3cccnn3)o2)cc1 (configuration not stated),Percent Effect,"30 µM, 30.03 µM",-41.79%
CCc1nc(CN2CCOC(CNc3cccnn3)C2)cs1 (configuration not stated),Percent Effect,"30.3 µM, […]",-0.3167%
Cc1nc(CN2CCOC(CNc3cccnn3)C2)cs1 (configuration not stated),Percent Effect,"30 µM, 30.03 µM",-27.36%
CC(C)c1nc(CN2CCOC(CNc3cccnn3)C2)cs1 (configuration not stated),Percent Effect,"30.3 µM, […]",100.6%
c1cnnc(N2CCCC2CNCc2csc(-c3ccco3)n2)c1 (configuration not stated),Percent Effect,"30.3 µM, […]",17.07%
CCCc1nc(CNCC2CCCN2c2cccnn2)cs1 (configuration not stated),Percent Effect,"30.3 µM, […]",34.1%
CC(C)CCc1nc(CNCC2CCCN2c2cccnn2)cs1 (configuration not stated),Percent Effect,"30.3 µM, […]",99.06%
Cc1nn(C)c(N2CCOCC2)c1CNC1CCc2cc(F)ccc21.Cl (configuration not stated),Percent Effect,"30.3 µM, […]",2.572%
O=C(c1ccccn1)N1CCCC(c2cc(C(F)F)n3ncnc3n2)C1 (configuration not stated),Percent Effect,"30.3 µM, […]",-6.514%
CN(C)CCn1c2c(ccc1=O)CCN(C(=O)c1cccs1)CC2.O=C(O)C(F)(F)F,Percent Effect,"30.3 µM, […]",-37.11%
CC(C)NC(=O)CC1COC2(CCN(Cc3ccco3)CC2)C1 (configuration not stated),Percent Effect,"30.3 µM, […]",-14.26%
Cn1ccc(C(=O)NC2CCC23CCN(Cc2ccc(F)cc2)CC3)c1.O=C(O)C(F)(F)F (configuration not stated),Percent Effect,"30 µM, 30.03 µM",3.839%
CCN1CCc2nc(N3CCOCC3)nc(NC(C)C)c2C1,Percent Effect,"30.3 µM, […]",-20.31%
CCC(C)N1CCc2nc(N3CCCC3)nc(NC(C)C)c2C1 (configuration not stated),Percent Effect,"30.3 µM, […]",80.67%
CC(C)Nc1nc(N2CCOCC2)nc2c1CN(CC(=O)N(C)C)CC2,Percent Effect,"30 µM, 30.03 µM",-12.25%
CC(C)CCN1CCc2nc(N3CCOCC3)nc(NC(C)C)c2C1,Percent Effect,"30.3 µM, […]",99.5%
CC(C)Nc1nc(N2CCCC2)nc2c1CN(c1ncc(F)cn1)CC2,Percent Effect,"30.3 µM, […]",99.94%
CC(C)Nc1nc(N2CCCC2)nc2c1CCN(S(C)(=O)=O)CC2.O=C(O)C(F)(F)F.O=C(O)C(F)(F)F,Percent Effect,"30.3 µM, […]",-7.363%
CC(C)Nc1nc(N2CCCC2)nc2c1CN(S(C)(=O)=O)CC2,Percent Effect,"30.3 µM, […]",-6.542%
CC(C)Nc1nc(N2CCCC2)nc2c1CN(C)CC2,Percent Effect,"30.3 µM, […]",-8.686%
COCCC(=O)N1CCc2nc(N3CCOCC3)nc(NC(C)C)c2C1,Percent Effect,"30.3 µM, […]",-26.7%
CC(C)Nc1nc(N2CCCC2)nc2c1CN(C(C)C)CC2,Percent Effect,"30 µM, 30.03 µM",99.66%
CC(C)CC(=O)N1CCc2nc(N3CCOCC3)nc(NC(C)C)c2C1,Percent Effect,"30 µM, 30.03 µM",21.8%
CCCN1CCc2nc(N3CCOCC3)nc(NC(C)C)c2C1,Percent Effect,"30.3 µM, […]",-24.43%
COc1ccc(Oc2cc(CN)ccn2)cc1,Percent Effect,"30 µM, 30.03 µM",-27.14%
O=C1N(c2ccsc2)CCC12CCCN(c1ncc(F)cn1)C2 (configuration not stated),Percent Effect,"30.3 µM, […]",6.515%
CC(C)(C)n1ncc(NCCc2ccccc2C(F)(F)F)c(Cl)c1=O,Percent Effect,"30 µM, 30.03 µM",-22.16%
COC(C)(C)C(=O)N1CCC(c2cc(CN(C)C)n(C)n2)CC1.Cl,Percent Effect,"30.3 µM, […]",-10.49%
Cc1ccc(CN2Cc3c(cnn3C)C(COCC3CC3)C2)s1 (configuration not stated),Percent Effect,"30 µM, 30.03 µM",38.62%
CC(C)=CCN1C(=O)[C@H]2CC[C@@H]1CN(C(=O)CCc1nc(Cl)n[nH]1)C2,Percent Effect,"30 µM, 30.03 µM",-4.584%
COC(=O)CN1CC2(CCNCC2)COc2ccccc2S1(=O)=O.O=C(O)C(F)(F)F,Percent Effect,"30 µM, 30.03 µM",-19.66%
